Screening data from PubChem BioAssay.
Wee1 stabilizer – inhibitors of human Wee1 degradation. reporter increase, % at 5 µM. P30291. 220,000 compounds, 1.2% hits. HeLa Luc-Wee1K328M stability, luciferase luminescence; 100% = proteasome inhibitor MG132 effect. AID 1321;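 active means activation above the mean of all tested compounds plus 3 SD, set per screening run, cut at about 8.8% in these data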;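 further: cells exposed to compound for 20 h before luminescence read; 0% = DMSO alone and 100% = MG132 at 30 µM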
Furin inh – human furin inhibition. 220,000 compounds, 0.061% hits. purified furin, fluorogenic substrate cleavage. inhibition, % at 20 µM or 30 µM; in the data active means inhibition above about 25%
EP2 mod – modulates human prostaglandin E2 receptor EP2 signaling. EP2-expressing cells, cAMP HTRF FRET, PGE2 co-stimulation. induction, % at 25 µM. 260,000 compounds, 0.83% hits. AID 940;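 active means compounds whose cAMP rise, as percent of the full-agonist control response, exceeds 60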;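 further: rat C6 glioma line stably carrying human EP2 under a CMV promoter; the protocol text gives 20 µM as final concentration; 100% = response of wells given 1 µM PGE2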
Target sequence (P43116 whole entry, looked up): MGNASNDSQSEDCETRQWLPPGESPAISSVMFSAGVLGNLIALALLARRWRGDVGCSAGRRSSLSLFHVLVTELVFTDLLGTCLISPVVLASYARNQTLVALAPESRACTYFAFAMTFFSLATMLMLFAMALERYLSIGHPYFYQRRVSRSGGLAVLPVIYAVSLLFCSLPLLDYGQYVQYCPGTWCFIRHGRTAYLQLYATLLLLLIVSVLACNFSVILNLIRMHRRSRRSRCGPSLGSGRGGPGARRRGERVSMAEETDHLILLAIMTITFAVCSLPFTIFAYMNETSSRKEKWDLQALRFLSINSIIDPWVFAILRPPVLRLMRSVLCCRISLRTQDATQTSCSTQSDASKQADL
HSV replic up – increases HSV replication in cells | HSV replication augmentation in cells, fold increase | maximum fold increase | 220,000 compounds, 0.005% hits | AID 1956; in the data active means maximum fold increase above about 1.5; inconclusive means no clear call, values can overlap the other calls; tested in PC3 cells
p47phox inh – blocks human p47phox regulatory protein of NADPH oxidases. p47phox/p22phox peptide binding, fluorescence polarization, 2 h. inhibition, % at 24.7 µM. 220,000 compounds, 0.53% hits;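 active means inhibition above about 30%, limit read from the data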;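 further: 0% = p47phox with labelled peptide and 100% = labelled peptide alone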
PGE2 EP2 inh – EP2 receptor (human) inhibition. C6 glioma cells expressing human EP2, cAMP TR-FRET; cells stimulated with saturating PGE2. inhibition, % at 25 µM. 260,000 compounds, 0.52% hits. AID 1422;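 active means percent inhibition above 40 after rounding to a whole number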;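 further: rat C6 glioma host cells with rolipram phosphodiesterase inhibitor present; the protocol text gives 20 µM as final concentration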
EP2 confirm – EP2 receptor cAMP induction, counter-screens negative; shares compounds with EP2 mod; C6 glioma EP2 cells, cAMP HTRF induction; plus low (about EC15) PGE2 agonist; calls only at 20 µM (by protocol); 1,300 compounds, 47% hits; AID 1080;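 active means cAMP induction above 50% in the main assay while under 30% in all four parallel counter assays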;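 further: rat C6 glioma cells stably expressing human EP2 receptor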
* hit, by the source's call; i = inactive; ? = inconclusive; . = no result given; + = active, no number. Most compounds without a hit are left out; they make up all but 2.8% or so of the library.

SMILES | Wee1 stabilizer | Furin inh | EP2 mod | HSV replic up | p47phox inh | PGE2 EP2 inh | EP2 confirm
COC(=O)c1cc(-n2cccc2)ccc1N1CCOCC1 | 1 | -3 | -17 | i | -9 | 16 | .
Cc1noc(C)c1CSc1nc2ccccc2c(=O)n1-c1ccc(F)cc1F | 2 | -22 | 56 | . | -13 | . | +
Cc1nc(CNC(=O)c2cc(COc3c(F)cccc3F)on2)cs1 | 4 | -20 | 6 | i | -5 | 6 | .
CCCCC(=O)Nc1sc2c(c1C(=O)OCC)CCC(C=O)=C2Cl | 0 | -8 | 63* | i | -12 | 5 | +
COc1ccc(C(=O)CSc2nc(SC)ns2)cc1OC | -1 | -22 | 20 | i | -10 | 20 | .
Cc1ccc(S(=O)(=O)n2c3ccc(Cl)cc3c3nc(C)sc32)cc1 | -1 | -19 | 90* | i | -17 | 3 | +
COc1ccc(NC(=O)CSc2nnc(-c3ccc(F)cc3)o2)c(OC)c1 | . | . | -40 | . | . | 11 | .
Cc1ccc(NC(=O)Cn2c(O)c(N=NC(=O)c3ccncc3)c3ccccc32)cc1 | -1 | -31 | -2 | i | 12 | 8 | .
O=[N+]([O-])c1cc(Cc2ccccc2)cc(C=Nc2ccc(N3CCOCC3)cc2)c1O | 1 | -16 | 47 | i | 5 | 5 | .
CCOC(=O)c1cnn(-c2nc(-c3ccc(F)cc3)cs2)c1C(F)(F)F | -3 | -8 | 65* | i | -10 | 8 | i
Cc1ccc2cc(C(c3nnnn3C3CCCC3)N(Cc3cccnc3)CC3CCCO3)c(=O)[nH]c2c1 (centres undefined) | . | . | -36 | . | . | 14 | .
CC(=O)NC(c1ccccc1)c1cccnc1 (centres undefined) | -2 | -25 | 70* | i | -12 | 6 | i
CCn1c2ccccc2n2c(=O)n(CC(=O)NC34CC5CC(CC(C5)C3)C4)nc12 | . | . | -31 | . | . | 5 | .
COc1cccc(-n2c(SCC(=O)N3CCc4ccccc43)nnc2-c2c[nH]c3ccccc23)c1 | 2 | -7 | 18 | i | 14 | 7 | .
O=C(COC(=O)CCCOc1ccc(Cl)cc1Cl)NCc1ccccc1 | -2 | -15 | 7 | i | -7 | 9 | .
CCOC(=O)c1cc2sc(C)cc2n1C(C)C(=O)OCC (centres undefined) | -1 | 11 | 65* | i | 2 | 7 | i
CCCN1C2CCCC1CC(NC(=O)Nc1cccc(OC)c1)C2 (centres undefined) | . | . | -43 | . | . | 7 | .
CC(=O)c1cc(C#N)c(SCc2ccccc2)nc1C | -2 | -16 | 72* | i | 0 | 2 | +
COc1ccc(N=N/C(=C\O)C(=O)c2cccs2)cc1 | -2 | -19 | 67* | . | -5 | 1 | i
CC(=O)N1c2ccccc2C(C)CC12CCCCC2 (centres undefined) | 0 | -23 | 93* | i | -6 | 8 | +
CCSc1ccccc1C(=O)Nc1ccc([N+](=O)[O-])cc1OC | -2 | -10 | 66* | i | 3 | 0 | i
CCCCOc1cc(C)nc(NCc2ccccc2)n1 | 4 | -8 | 78* | i | -9 | 11 | +
COC(=O)C1=C(C(C)=O)C(c2ccc(F)cc2)n2nnnc2N1 (centres undefined) | . | . | -3 | . | . | 13 | .
O=C(CSc1nnc(-c2ccccc2O)o1)Oc1ccc(Br)cc1 | -2 | -23 | 7 | i | -10 | 3 | .
O=S(=O)(NC1CCCC1)c1ccc(S(=O)(=O)N2CCN(C3CCCC3)CC2)cc1 | . | . | -49 | . | . | 6 | .
SMILES | Wee1 stabilizer | Furin inh | EP2 mod | HSV replic up | p47phox inh | PGE2 EP2 inh | EP2 confirm
COc1ccc(Cc2n[nH]c(=S)n2Cc2ccccc2)cc1Cl | 1 | -16 | 53 | i | -5 | 2 | i
COc1ccc(OC)c(N(CC(=O)Nc2cccnc2)S(=O)(=O)c2ccc(OC)c(OC)c2)c1 | 0 | -13 | 3 | i | -9 | 8 | .
Cc1ccc(CN(CC2CCOC2)C2CC(C)(C)NC(C)(C)C2)o1 (centres undefined) | . | . | -18 | . | . | 2 | .
c1ccc2c(-c3nc(C4CCCCC4)no3)cc(-c3ccncc3)nc2c1 | 6 | -14 | 67* | i | -7 | 5 | +
O=C(Nc1ccccc1N1CCCC1)c1cc2ccccc2o1 | -1 | -7 | 91* | . | -14 | . | +
COCCN(C(=O)c1csnn1)C(C(=O)NC(C)(C)C)c1cccs1 (centres undefined) | . | . | 2 | . | . | 6 | .
